In PubChem BioAssay (NCATS) one finds activation and Potency data, which are given here for 39 molecules.

“And” between values parts separate entries of the source, which are not always exact repeats. Equal entries are not always repeated. Inconclusive results are not listed. A structure can be active in one record and inactive in another. The source made the active and inactive calls. Calls come from the whole dose curve; as a rule, active = well fitted activation curve with a large enough effect in the signal ratio (not every such curve was filed as active); inconclusive = small, poorly fitted or top-dose-only effect, or a change in a side signal; inactive = flat fitted curve, though single readings scatter; the % refers to the signal ratio.
Potency is the fitted concentration of half-maximal effect.

A short description of this assay: qHTS assay for small molecule activators of the p53 signaling pathway (AID 651743). For activation: series mostly up to about 92 µM; % of control where 0% means no effect. The following applies: HCT-116 p53RE-bla, beta-lactamase FRET ratio, 16 h; activation: active compounds read high. The text has this: National Center for Advancing Translational Sciences [NCATS] NIH Chemical Genomics Center [NCGC] U.S. Environmental Protection Agency [EPA] National Institutes of Environmental Health Sciences [NIEHS] National Toxicology Program [NTP] Assay Overview: p53, a tumor suppressor protein, is activated following cellular insult, including DNA damage and other cellular stresses. The activation of p53 regulates cell fate by inducing DNA repair, cell cycle arrest, apoptosis, or cellular senescence. The activation of p53, therefore, is a good indicator of DNA damage and other cellular stresses. The CellSensor p53RE-bla HCT-116 cell line (Invitrogen) contains a stably integrated beta-lactamase reporter gene under control of the p53 response elements. The activation of the report gene under culture conditions can be detected by fluorescence intensity. This cell line can be used to screen chemicals in a 1536-well plate format and to identify agonists that activate p53 signaling pathway.
Assay Protocol Summary: The p53RE-bla cells were dispensed at 4,000 cells/5 ul/well in 1536-well black wall/clear bottom plates using a Multidrop dispenser. After the assay plates were incubated at a 37 C/5% CO2 incubator for 5 hours, 23 nL of compounds dissolved in DMSO, positive controls or DMSO only was transferred to the assay plate by a pin tool. The plates were incubated at 37 C for 16 hours. After 1 uL of LiveBLAzer B/G FRET substrate was added using a Flying Reagent Dispenser, the plates were incubated at room temperature for 2 hours, and fluorescence intensity was measured by an Envision plate reader.
A general note: Quantitative high-throughput screening tests each substance at several concentrations.
In the case of `CC(C)(C)C(O)/C(=C\c1ccc(Cl)cc1Cl)n1cncn1` (stereo not given), the activation was 9.12% (inactive).
As for `Cc1ccccc1C(=O)Nc1cccc(OC(C)C)c1`, the activation was -3.37% (inactive).
The same measure, in the same setting: then `CCOP(=S)(OCC)SCSP(=S)(OCC)OCC`, with -5.14% (inactive); and `O=C(CCl)c1ccccc1`, with 2.08% (inactive); and `CC(C)NC(=O)N1CC(=O)N(c2cc(Cl)cc(Cl)c2)C1=O`, with -1.23% (inactive).
Same read-out and setting: then `CCOP(=O)(SC(C)CC)SC(C)CC` (stereo not given), with -0.0138% (inactive).
Still for that read-out and setting: then `Nc1ccc([N+](=O)[O-])cc1Cl`, with -0.946% (inactive).
As for `CCSCc1ccccc1OC(=O)NC`, the activation is 3.49% (inactive).
In the case of `COCC(=O)N(c1c(C)cccc1C)N1CCOC1=O`, the activation is -3.26% (inactive).
Consider `CC(c1ccc(O)cc1)(c1ccc(O)cc1)c1ccc(O)cc1`, for which the activation is -9.57% (inactive).
The same measure, in the same setting: then `CCc1cc(C)cc(CC)c1-c1c(OC(=O)C(C)(C)C)n2n(c1=O)CCOCC2`, with -4.38% (inactive); and `COC(C)(C)CCC[C@H](C)C/C=C/C(C)=C/C(=O)OC(C)C`, with -4.16% (inactive); and `CCOP(=O)(OCC)SCSCC`, with 4.72% (inactive).
Take `O=[As](O)(O)O`: the activation is -0.546% (inactive).
On the same count and under the same terms, then `CCOP(=O)(OCC)Oc1ccc2c(C)c(Cl)c(=O)oc2c1`, with 2.64% (inactive); and `CCCCOC(=O)[C@@H](C)Oc1ccc(Oc2ccc(C#N)cc2F)cc1`, with -5.96% (inactive).
Same read-out and setting: then `O=C(O)[C@@H]1[C@H](C(=O)O)[C@@]2(Cl)C(Cl)=C(Cl)[C@]1(Cl)C2(Cl)Cl`, with -1.67% (inactive).
The same measure, in the same setting: then `CC[C@H]1CCCC(O[C@H]2CC[C@H](N(C)C)[C@@H](C)O2)[C@@H](C)C(=O)C2=C[C@@H]3[C@@H](C=C[C@@H]4C[C@@H](O[C@@H]5O[C@@H](C)[C@H](OC)[C@@H](OC)[C@H]5OC)C[C@@H]34)[C@@H]2CC(=O)O1` (stereo not given in full), with -4.77% (inactive).
As to `CCOP(=S)(NC(C)C)Oc1ccccc1C(=O)OC(C)C` (stereo not given), the activation was 2.9% (inactive).
On the same count and under the same terms, then `CCOP(=O)(OCC)SCSC(C)(C)C`, with -4.41% (inactive); and `CCN(CC)c1nc(C)cc(OP(=S)(OC)OC)n1`, with 1.41% (inactive); and `CNC(=S)S`, with -4.42% (inactive).
Still for that read-out and setting: then `CNC(=O)Oc1cc(C)c(SC)c(C)c1`, with -3.45% (inactive).
With `O=c1[nH]c2ccccc2c(=O)o1`, the activation is 1.12% (inactive).
Still for that read-out and setting: then `O=CNC(N1CCN(C(NC=O)C(Cl)(Cl)Cl)CC1)C(Cl)(Cl)Cl` (stereo not given), with -7.11% (inactive).
On the same count and under the same terms, then `CCOC(=O)C(C)OC(=O)c1cc(Oc2ccc(C(F)(F)F)cc2Cl)ccc1[N+](=O)[O-]` (stereo not given), with 0.27% (inactive).
Consider `O=Nc1ccc(Nc2ccccc2)cc1`, for which the activation was 19.9% (inactive) and the Potency was 50.1 µM (active).
Consider `CCOP(=O)(OCC)Oc1cc(C)nc(C(C)C)n1`, for which the activation is -7.84% (inactive).
For `CCOC(=O)C(Cl)Cc1cc(-n2nc(C)n(C(F)F)c2=O)c(F)cc1Cl` (stereo not given), the activation was 1.44% (inactive).
The same measure, in the same setting: then `Cc1c(F)c(F)c(COC(=O)C2C(/C=C(\Cl)C(F)(F)F)C2(C)C)c(F)c1F` (stereo not given), with -3.48% (inactive); and `O=[N+]([O-])c1ccc(Nc2ccccc2)cc1`, with -0.549% (inactive); and `CS/C(C)=N/OC(=O)N(C)SN(C)C(=O)O/N=C(\C)SC`, with -1.16% (inactive).
As to `Clc1ccc([C@]2(Cn3cncn3)C[C@H](Br)CO2)c(Cl)c1`, the activation was -0.748% (inactive) and 2.17% (inactive).
Same read-out and setting: then `CCSC(C)CC1CC(=O)C(/C(CC)=N/OC/C=C/Cl)=C(O)C1` (stereo not given), with -5.66% (inactive); and `CC(C)(C)OOC(C)(C)c1ccc(C(C)(C)OOC(C)(C)C)cc1`, with 0.499% (inactive).
On the same count and under the same terms, then `CC(O)CN(CC(C)O)CC(C)O` (stereo not given), with -9.86% (inactive); and `COP(=S)(OC)Oc1ccc([N+](=O)[O-])c(C)c1`, with -5.64% (inactive).
On to `CCOC(=O)Nc1cccc(OC(=O)Nc2ccccc2)c1`, for which the activation was -3.18% (inactive).
`FC(F)C(F)(F)OCC(Cn1cncn1)c1ccc(Cl)cc1Cl` (stereo not given): the activation is 0.478% (inactive).
